108 compounds from PubChem BioAssay AID504834 (National Center for Advancing Translational Sciences (NCATS), 2011) can be followed below.

In all, about 320,000 compounds went through this assay and about 22,000 (6.9%) were called active. Entries that show only a call come without a potency. Roughly 27% stayed inconclusive and do not appear here. This is one part of a sample in which actives are shown more often than they occur. Unmarked numbers belong to inactive results. Calls come from the whole dose curve; as a rule, active = well fitted inhibition curve with a large enough effect; inconclusive = small, poorly fitted or top-dose-only effect, or another doubt; inactive = no such curve, though single readings can be large or run the other way.
Potency is the fitted concentration of half-maximal effect.

The assay in a line: Primary qHTS for delayed death inhibitors of the malarial parasite plastid, 96 hour incubation. As to conditions: P. falciparum luciferase reporter growth; series mostly up to 28.7 µM. The method, boiled down:
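Plates of compound plus infected erythrocytes (2% hematocrit, 0.05% parasitemia final) incubate 96 hours, 37 C, 5% CO2. Detection reagent added; reduced luminescence from the parasites' luciferase reporter flags inhibition.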
Regarding `Cc1cccc(OCC(=O)Nc2ccccc2F)c1`, the Potency entry is “inactive”.
The same measure, in the same setting: under `NS(=O)(=O)c1ccc(CCNC(=O)CN2C(=O)c3ccccc3S2(=O)=O)cc1` stands “inactive”.
The same measure, in the same setting: with `O=C(O)CC/C(=C\c1cc2c(cc1Br)OCO2)c1nc2ccccc2s1` the entry was “inactive”.
Consider `COc1ccc2nc(/N=C(\N)NC(=O)Nc3ccccc3)nc(C)c2c1`, for which the Potency result was “inactive”.
Same read-out and setting: with `N/C(=N\OC(=O)COc1ccc([N+](=O)[O-])cc1)c1ccc(Br)cc1` the entry was “inactive”; with `O=C(CSc1c2c(nc3ccc(Cl)cc13)CCCC2)NCc1ccco1`, 9.28 µM (active).
Still for that read-out and setting: under `CC(=O)N1N=C(c2ccccc2)OC1c1cccnc1` (stereo not drawn) stands “inactive”; under `CCOc1ccc(N2C(=O)CSC2=NC#N)cc1`, “inactive”; under `CCOC(=O)C1CCCN(S(=O)(=O)c2ccc3c(c2)C(C)(C)C(=O)N3C)C1` (stereo not drawn), “inactive”.
On the same count and under the same terms, under `Cc1cc2oc(=O)cc(CN(C)Cc3ccc(OC(F)F)cc3)c2cc1Cl` stands 2.62 µM (active).
Regarding `CCOc1ccc(/C=N/NC(=O)C(C)Sc2ccccn2)cc1OCC` (stereo not drawn), the Potency result was “inactive”.
With `O=C(O)CC(CC(=O)N1CCOCC1)c1ccccc1` (stereo not drawn), the Potency result is “inactive”.
`CCOc1ccc(N(CC(=O)NCC2CCCO2)S(=O)(=O)c2ccc(C)cc2)cc1` (stereo not drawn): the Potency result is “inactive”.
The same measure, in the same setting: with `COc1ccc(NC(=O)CN(C)C(=O)Cc2coc3cc(C)c(C)cc23)cc1` the entry was “inactive”.
Regarding `O=S(=O)(NC1CCN(S(=O)(=O)c2ccc3c(c2)OCCO3)CC1)c1c(F)cccc1F`, the Potency was 11.7 µM (active).
The same measure, in the same setting: under `O=C(NC1CCCCCCC1)c1cccs1` stands “inactive”; under `Cn1cnc([N+](=O)[O-])c1Sc1ccccc1`, 11.7 µM (active); under `O=[N+]([O-])c1ccc(C=Nc2ccc(Cl)cc2Cl)s1`, “inactive”.
The same measure, in the same setting: with `CN(C)CCNC(=O)c1[nH]nc2c1CCc1ccccc1-2` the entry was “inactive”.
On the same count and under the same terms, under `COc1ccc(NC(=O)CSc2nncc(=O)n2N)cc1OC` stands “inactive”.
With `COCCn1c(SCC(=O)Nc2ccc3c(c2)CCC3)nc2ccccc2c1=O`, the Potency entry is “inactive”.
Same read-out and setting: under `Cc1ccc(C)c(S(=O)(=O)Nc2cccc(-n3cnnn3)c2)c1` stands “inactive”.
Consider `CC(C)(C)[Si](OCC[C@@H]1C[C@@]1(C)[C@@H](NP(=O)(c1ccccc1)c1ccccc1)c1ccccc1)(c1ccccc1)c1ccccc1`, for which the Potency was 2.33 µM (active).
As for `CCOC(=O)c1c(C)[nH]c(C(=O)NCc2ccccc2OC)c1C`, the Potency result was “inactive”.
`COc1ccc(C)cc1NC(=O)CCCN1C(=O)NC(C)(C)C1=O`: the Potency entry was “inactive”.
The same measure, in the same setting: with `COCCNC(=O)c1ccc2c(c1)ncn2-c1ccc(C)c(Cl)c1` the entry was “inactive”.
With `CN(C(=O)CN1C(=O)CCSc2ccc(S(=O)(=O)N3CCCC3)cc21)c1ccccc1`, the Potency entry was “inactive”.
Turning to `COc1ccc(Nc2cc(=O)oc3ccccc23)cc1`, the Potency is 2.62 µM (active).
Still for that read-out and setting: with `COc1ccc(C(=O)Nc2c(N)nc(SCC(=O)Nc3ccc(C(C)=O)cc3)[nH]c2=O)cc1` the entry was “inactive”; with `COC(=O)c1ccccc1NC(=O)C1CCN(C(=O)N2CCOc3ccccc32)CC1`, “inactive”; with `NS(=O)(=O)c1cccc(NC(=O)CN2CCCc3ccccc32)c1`, “inactive”.
Take `NC(=O)c1cc(S(=O)(=O)N2CCCC2)ccc1OCc1ccc(F)cc1`: the Potency entry was “inactive”.
`Cc1onc(-c2c(Cl)cccc2Cl)c1C(=O)NNC(=O)c1c(-c2c(Cl)cccc2Cl)noc1C`: the Potency is 8.28 µM (active).
Still for that read-out and setting: under `COc1cccc(OC)c1C(=O)Nc1ccc2c(c1)n(C)c(=O)n2C` stands “inactive”; under `Cc1ccc(CN(CC(=O)NCC2CCCO2)S(=O)(=O)c2ccc(C)cc2)cc1` (stereo not drawn), “inactive”.
Still for that read-out and setting: under `CCOC(=O)CNC(=O)c1nn(-c2cccc(OC)c2)c(=O)c2ccccc12` stands “inactive”.
The same measure, in the same setting: under `COC(=O)c1ccc(CN2C(=O)NC(c3ccccc3)(c3ccccc3)C2=O)o1` stands “inactive”; under `CCCn1c(C(Cc2ccccc2)NC(=O)COC)nc2ccccc21` (stereo not drawn), “inactive”; under `CCN(CC(=O)Nc1c(F)cccc1F)C(=O)c1cnc(C)cn1`, “inactive”.
Consider `CCC(=O)c1ccc(OCC(=O)N(CC)CC2COc3ccccc3O2)cc1` (stereo not drawn), for which the Potency entry is “inactive”.
On the same count and under the same terms, with `CC(C)(C)N(Cc1ccccc1)C(=O)c1ccncc1` the entry was “inactive”; with `O=C1CSc2ccc(S(=O)(=O)NCc3ccccc3)cc2N1`, “inactive”.
On to `COc1ccccc1C(=O)NCCC(=O)NN1C(=O)NC2(CCCCC2)C1=O`, for which the Potency result is “inactive”.
Still for that read-out and setting: with `COc1ccc2c(c1)C(C)=CC(C)(C)N2C(=O)CNCc1ccc2c(c1)OCO2` the entry was “inactive”; with `CC1CCCCC1NC(=O)CN1CCC(O)(c2ccc3c(c2)OCO3)CC1` (stereo not drawn), 13.1 µM (active); with `CCN(CC(=O)Nc1ccc2c(c1)OCO2)S(=O)(=O)c1ccccc1`, “inactive”.
On the same count and under the same terms, with `O=C(CSc1nnnn1-c1ccccc1)NCc1ccco1` the entry was “inactive”; with `CCN(CC)c1ccc(NC(=O)CN2CCN(c3ccccn3)CC2)cc1`, “inactive”; with `COc1cc(C(=O)NNC(=O)c2ccc(S(=O)(=O)N3CCCCC3)cc2)cc(OC)c1OC`, “inactive”.
The same measure, in the same setting: with `CNS(=O)(=O)c1cccc(C(=O)NCC2CCCCC2)c1` the entry was “inactive”; with `COC(=O)c1sc(N)c(C(=O)OC)c1COC(=O)CNS(=O)(=O)c1ccc(C)cc1`, “inactive”; with `COc1ccc(C[C@H]2CN3C(=NC[C@H]3C)N2CCNC(=O)CCC2CCCCC2)cc1`, 6.57 µM (active).
Take `CC(OC(=O)CNC(=O)c1cccc(F)c1)C(=O)NC1CCCCC1C` (stereo not drawn): the Potency entry was “inactive”.
Same read-out and setting: with `O=C(COC(=O)c1cccc(Cl)c1)Nc1ccc2[nH]c(=O)[nH]c2c1` the entry was “inactive”.
On the same count and under the same terms, under `Cc1cccnc1NC(=O)c1cccc(S(=O)(=O)N2CCN(c3ccc(F)cc3)CC2)c1` stands “inactive”; under `Cn1cc(S(=O)(=O)Nc2ccc(Cl)cc2Cl)c(=O)n(C)c1=O`, “inactive”.
Still for that read-out and setting: under `COC(=O)C1=C(c2ccc3ccccc3c2)C[C@@H]2CC[C@H]1N2C(=O)NCCO` stands “inactive”; under `CN(C)S(=O)(=O)c1ccc(N2CCCC2)c(C(=O)Nc2cccc(F)c2)c1`, “inactive”.
On to `Cc1nc2c(-c3ccc(F)cc3)c(C)nn2c(C)c1CCC(=O)N1CCN(c2ccccn2)CC1`, for which the Potency is 7.38 µM (active).
On the same count and under the same terms, under `O=C(Cc1ccccc1Cl)N1CCN(c2ccccn2)CC1` stands “inactive”.
Still for that read-out and setting: under `Cn1nc(C(C)(C)C)c([N+](=O)[O-])c1C(N)=O` stands “inactive”; under `COc1ccc2oc(=O)cc(-c3cc4ccccc4o3)c2c1`, “inactive”.
Regarding `O=C(Nc1ccc(F)cc1)C1CCN(C(=O)c2ccc([N+](=O)[O-])cc2)CC1`, the activity change, negative = inhibition is 31.7% [at 5.75 µM].
With `COc1ccc2c(c1)c1nc3n(c(=O)c1n2CC(=O)Nc1ccccc1)CCS3`, the Potency entry is “inactive”.
On the same count and under the same terms, with `CCOC(=O)c1c(S(=O)(=O)Nc2cccc(Cl)c2)c(C)n(C)c1C` the figure was 10.4 µM (active); with `Cc1ccn2c(=O)nc(SCC(=O)NCc3ccc4c(c3)OCO4)nc2c1`, “inactive”; with `COc1ccc(S(=O)(=O)N2CCCCC2)cc1NC(=O)C1CC(=O)N(c2ccc3c(c2)OCCO3)C1` (stereo not drawn), “inactive”.
On the same count and under the same terms, under `CC(C)(C)N(CC#CCC(O)(c1ccccc1)C1CCCC1)CCO` (stereo not drawn) stands “inactive”.
On the same count and under the same terms, with `Cc1nc(N2CCOCC2)c2c(C)c(C(=O)Nc3ccc(C(F)(F)F)cc3)sc2n1` the entry was “inactive”; with `COc1ccc(C(=O)CN2C(=O)NC3(CCc4ccccc43)C2=O)c(OC)c1` (stereo not drawn), “inactive”; with `O=c1ccc2cc(S(=O)(=O)NCCCc3ccccc3)ccc2[nH]1`, “inactive”.
In the case of `O=S(=O)(NCCc1ccccc1)c1ccccc1`, the Potency result is “inactive”.
Take `COc1ccccc1CNC(=O)C1CCN(C(=O)[C@@H]2Cc3ccccc3CN2)CC1`: the Potency result was “inactive”.
The same measure, in the same setting: with `O=C(NCCCN1CCCCCC1)C1CC(=O)N(C2CCCC2)C1` (stereo not drawn) the figure was 3.7 µM (active).
Regarding `CC(=O)OC(COc1ccc(F)cc1)Cn1cnc2ccccc21` (stereo not drawn), the Potency result is “inactive”.
In the case of `CCC(C(=O)N1CCN(S(=O)(=O)c2sc(C(=O)O)c(C)c2C(=O)O)CC1)c1ccccc1` (stereo not drawn), the Potency result is “inactive”.
On the same count and under the same terms, with `CC(NCc1cccs1)C(=O)Nc1cc(Cl)cc(Cl)c1` (stereo not drawn) the entry was “inactive”; with `CNC(=O)COC(=O)c1cc(-c2ccc(OC)cc2)nc2ccccc12`, “inactive”.
On the same count and under the same terms, under `O=C(CN1CCCCC1)Nc1ccccc1C(=O)NC1CC1` stands “inactive”.
Still for that read-out and setting: with `Cc1ccc(S(=O)(=O)c2nc(-c3cccs3)oc2NCc2cccnc2)cc1` the figure was 11.7 µM (active).
Consider `COc1ccc(NC(=O)C2C3CCC(O3)C2C(=O)O)cc1OC` (stereo not drawn), for which the Potency entry was “inactive”.
For the compound `CCOC(=O)C1CCN(C(=O)C2CCN(S(=O)(=O)c3c(C)noc3C)CC2)CC1`, the Potency was 4.15 µM (active).
The same measure, in the same setting: with `CC(=O)Nc1ccc(NC(=O)COc2ccccc2C(=O)Nc2cccc(Cl)c2Cl)cc1` the entry was “inactive”; with `COC(=O)c1ccc(CNC(=O)C2CCC(=O)N(Cc3cccc(F)c3)C2)cc1` (stereo not drawn), “inactive”; with `Cc1ccc(-n2cc(CN(C)Cc3nccn3C)c(-c3cccc(C)c3)n2)cc1`, 3.7 µM (active).
As for `COc1ccc(S(=O)(=O)N2CCCCC2)cc1Br`, the Potency result was “inactive”.
On the same count and under the same terms, under `O=[N+]([O-])c1cc([N+](=O)[O-])c(Oc2cc(F)cc(F)c2F)cc1NN1CCCCC1` stands “inactive”.
As for `Cc1cc(=O)[nH]c(N/N=C/c2c(C)nn(-c3ccccc3Cl)c2Cl)n1`, the Potency was 2.94 µM (active).
Still for that read-out and setting: under `CCOc1ccc(C(=O)Nc2c3c(nn2-c2ccccc2)CS(=O)(=O)C3)cc1` stands “inactive”.
The same measure, in the same setting: under `CC1CN(C(=O)CCC(=O)NC2CCN(Cc3ccccc3)CC2)c2ccccc2O1` (stereo not drawn) stands “inactive”.
As for `COc1ccc(-c2cc(C(=O)N3CCN(c4ccc(F)cc4)CC3)no2)cc1`, the Potency result was “inactive”.
On the same count and under the same terms, with `CC(C)[C@@H](C(=O)O)N(Cc1cccc(CN([C@H](C(=O)O)C(C)C)S(C)(=O)=O)c1)S(C)(=O)=O` the entry was “inactive”.
The same measure, in the same setting: with `CCn1c(SCc2ccc(C)cc2)nnc1-c1nn(-c2ccccc2)ccc1=O` the figure was 7.38 µM (active).
On the same count and under the same terms, under `CCn1c(SCC(=O)Nc2ccc(C)cc2)nc2nc3c(cc2c1=O)CCCC3` stands 14.7 µM (active); under `Cc1cccc(C)c1NC(=O)N1CC(C)OC(C)C1` (stereo not drawn), “inactive”; under `O=C(OCC1OC(Oc2ccc(O)cc2)C(O)C(O)C1O)c1ccccc1` (stereo not drawn), “inactive”.
Turning to `COP(=O)(NS(=O)(=O)c1ccccc1)OC`, the Potency was 5.22 µM (active).
Same read-out and setting: under `CCOc1ccc(C2C(C#N)=C(N)N(N(C)C)C3=C2C(=O)CCC3)cc1` (stereo not drawn) stands “inactive”; under `OCC[C@H]1C[C@H](O)[C@@H](O)[C@]2(Cc3ccccc3CO2)O1`, “inactive”.
As for `C/C(=N\Nc1nc(Nc2ccccc2)nc(N2CCOCC2)n1)c1cccs1`, the Potency entry was “inactive”.
Still for that read-out and setting: under `CC(C)(O)C(=O)NN(C(=O)c1ccccc1)c1cccc(Br)c1` stands “inactive”.
Same read-out and setting: under `COC(=O)C1=C(c2ccc(Cl)c(C(F)(F)F)c2)C[C@@H]2CC[C@H]1N2C(=O)NC1CC1` stands 5.86 µM (active); under `CCOc1ccc(CCNC(=O)COC(=O)CCS(=O)(=O)c2ccc(C)cc2)cc1OCC`, “inactive”.
On the same count and under the same terms, under `CC(=O)Oc1ccc(-c2cccc(C(=O)N3CCCCC3)c2)cc1` stands “inactive”.
Regarding `O=C(CCNS(=O)(=O)c1ccccc1C(F)(F)F)Nc1ccncc1`, the Potency entry was “inactive”.
Regarding `COc1ccc(OC)c(NC(=O)C2CCCN2S(=O)(=O)c2cccc3nsnc23)c1` (stereo not drawn), the Potency is 13.1 µM (active).
The same measure, in the same setting: under `CC(Sc1nnc(CNC(=O)c2ccccc2F)n1C)C(=O)Nc1nccs1` (stereo not drawn) stands “inactive”; under `CN(C)c1ccc(/C=C2\CC3C4CC=C5CC(O)CCC5(C)C4CCC3(C)C2=O)cc1` (stereo not drawn), 2.33 µM (active).
